# According to the supplement of paper PMC8728848:
# This excerpt belongs to a sample that is enriched for the strongest signals.
# B1: PEB1 (Campylobacter jejuni), Q0P9X8 (protein)
# chain: MVFRKSLLKLAVFALGACVAFSNANAAEGKLESIKSKGQLIVGVKNDVPHYALLDQATGEIKGFEVDVAKLLAKSILGDDKKIKLVAVNAKTRGPLLDNGSVDAVIATFTITPERKRIYNFSEPYYQDAIGLLVLKEKKYKSLADMKGANIGVAQAATTKKAIGEAAKKIGIDVKFSEFPDYPSIKAALDAKRVDAFSVDKSILLGYVDDKSEILPDSFEPQSYGIVTKKDDPAFAKYVDDFVKEHKNEIDALAKKWGL
# How the values were obtained:
# Assay in all cases: glycan array binding signal (z-score within array); higher = stronger binding
# Details in all cases: glycan notation: IUPAC condensed, linker removed
# Fuc(a1-2)Gal(b1-4)Glc = target: Fuc(a1-2)Gal(b1-4)Glc
# Method in brief: (§1)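 From the Consortium for Functional Glycomics database, 3228 arrays were curated, keeping only those whose protein sequence was available. Binding is given as a within-array Z-score averaged across arrays sharing a protein sequence and across linkers. Negative Z-scores can be read as non-binding.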
# [1] = target: Fuc(a1-2)Gal(b1-4)GlcNAc6S
# Method in brief: as §1
# [2] = target: Fuc(a1-2)Gal6S(b1-4)GlcNAc
# Method in brief: as §1
# [3] = target: Fuc(a1-2)[GalNAc(a1-3)]Gal(b1-4)GlcNAc(b1-2)Man(a1-3)[Fuc(a1-2)[GalNAc(a1-3)]Gal(b1-4)GlcNAc(b1-2)Man(a1-6)]Man(b1-4)GlcNAc(b1-4)GlcNAc
# Method in brief: as §1
# [4] = target: Fuc(a1-3)[Gal(b1-4)]GlcNAc(b1-2)Man(a1-3)[Fuc(a1-3)[Gal(b1-4)]GlcNAc(b1-2)Man(a1-6)]Man(b1-4)GlcNAc(b1-4)GlcNAc
# Method in brief: as §1
# [5] = target: Fuc(a1-3)[Gal(b1-4)]GlcNAc(b1-4)Gal(b1-4)[Fuc(a1-3)]GlcNAc
# Method in brief: as §1
# [6] = target: Gal(a1-3)Gal(b1-3)[Fuc(a1-4)]GlcNAc(b1-2)Man(a1-3)[Gal(a1-3)Gal(b1-3)[Fuc(a1-4)]GlcNAc(b1-2)Man(a1-6)]Man(b1-4)GlcNAc(b1-4)GlcNAc
# Method in brief: as §1
# [7] = target: Gal(a1-4)Gal(b1-4)GlcNAc(b1-2)Man(a1-3)[Gal(a1-4)Gal(b1-4)GlcNAc(b1-2)Man(a1-6)]Man(b1-4)GlcNAc(b1-4)GlcNAc
# Method in brief: as §1
# Gal(b1-2)Gal = target: Gal(b1-2)Gal
# Method in brief: as §1
# [8] = target: Gal(b1-3)[Fuc(a1-4)]GlcNAc(b1-2)Man(a1-3)[Gal(b1-3)[Fuc(a1-4)]GlcNAc(b1-2)Man(a1-6)]Man(b1-4)GlcNAc(b1-4)GlcNAc
# Method in brief: as §1
# [9] = target: Gal(b1-3)[Neu5Ac(a2-6)]GalNAc
# Method in brief: as §1
# [10] = target: Gal(b1-4)GlcNAc(b1-2)Man(a1-3)[Gal(b1-4)GlcNAc(b1-2)Man(a1-6)]Man(b1-4)GlcNAc(b1-4)[Fuc(a1-6)]GlcNAc
# Method in brief: as §1
# [11] = target: Gal(b1-4)GlcNAc(b1-3)Gal(b1-3)GlcNAc
# Method in brief: as §1
# [12] = target: Gal(b1-4)GlcNAc(b1-3)Gal(b1-4)Glc
# Method in brief: as §1
# [13] = target: Gal(b1-4)GlcNAc(b1-6)Gal(b1-4)GlcNAc
# Method in brief: as §1
# Gal3S(b1-4)Glc = target: Gal3S(b1-4)Glc
# Method in brief: as §1
# [14] = target: Gal3S(b1-4)[Fuc(a1-3)]Glc6S
# Method in brief: as §1
# [15] = target: GalNAc(b1-4)GlcNAc(b1-2)Man(a1-3)[GalNAc(b1-4)GlcNAc(b1-2)Man(a1-6)]Man(b1-4)GlcNAc(b1-4)GlcNAc
# Method in brief: as §1
# [16] = target: GlcNAc(a1-4)Gal(b1-4)GlcNAc
# Method in brief: as §1
# [17] = target: Kdn(a2-3)Gal(b1-4)[Fuc(a1-3)]GlcNAc
# Method in brief: as §1
# [18] = target: Man(a1-2)Man(a1-6)[Man(a1-3)]Man(a1-6)[Man(a1-2)Man(a1-2)Man(a1-3)]Man
# Method in brief: as §1
# [19] = target: Neu5Ac(a2-3)Gal(b1-3)GlcNAc(b1-3)Gal(b1-4)GlcNAc
# Method in brief: as §1
# [20] = target: Neu5Ac(a2-3)Gal(b1-3)[Fuc(a1-4)]GlcNAc(b1-3)Gal(b1-4)[Fuc(a1-3)]GlcNAc
# Method in brief: as §1
# [21] = target: Neu5Ac(a2-3)Gal(b1-4)GlcNAc(b1-3)Gal(b1-4)[Fuc(a1-3)]GlcNAc
# Method in brief: as §1
# [22] = target: Neu5Ac(a2-3)Gal(b1-4)[Fuc(a1-3)]GlcNAc(b1-3)Gal(b1-4)GlcNAc
# Method in brief: as §1
# [23] = target: Neu5Ac(a2-3)Gal(b1-4)[Fuc(a1-3)]GlcNAc(b1-3)GalNAc
# Method in brief: as §1
# [24] = target: Neu5Ac(a2-3)Gal(b1-4)[Fuc(a1-3)]GlcNAc(b1-6)[Neu5Ac(a2-3)Gal(b1-3)]GalNAc
# Method in brief: as §1
# [25] = target: Neu5Ac(a2-3)GalNAc(b1-4)GlcNAc
# Method in brief: as §1
# [26] = target: Neu5Ac(a2-3)[GalNAc(b1-4)]Gal(b1-4)GlcNAc(b1-3)GalNAc
# Method in brief: as §1
# [27] = target: Neu5Ac(a2-3)[Neu5Ac(a2-6)]GalNAc
# Method in brief: as §1
# [28] = target: Neu5Ac(a2-6)Gal(b1-4)GlcNAc(b1-2)Man(a1-6)Man(b1-4)GlcNAc(b1-4)GlcNAc
# Method in brief: as §1
# [29] = target: Neu5Ac9Ac(a2-3)Gal(b1-3)GlcNAc
# Method in brief: as §1
# [30] = target: Neu5Gc(a2-3)Gal(b1-3)[Fuc(a1-4)]GlcNAc
# Method in brief: as §1
# [31] = target: Neu5Gc(a2-6)Gal(b1-4)GlcNAc
# Method in brief: as §1
binder,measurement,setting,value
B1,glycan array binding signal (z-score),Fuc(a1-2)Gal(b1-4)Glc,-0.354
same,glycan array binding signal (z-score),[1],-0.084
same,glycan array binding signal (z-score),[2],0.768
same,glycan array binding signal (z-score),[3],1.37
same,glycan array binding signal (z-score),[4],-0.842
same,glycan array binding signal (z-score),[5],0.229
same,glycan array binding signal (z-score),[6],3.87
same,glycan array binding signal (z-score),[7],3.37
same,glycan array binding signal (z-score),Gal(b1-2)Gal,0.469
same,glycan array binding signal (z-score),[8],4.54
same,glycan array binding signal (z-score),[9],-0.718
same,glycan array binding signal (z-score),[10],0.818
same,glycan array binding signal (z-score),[11],0.014
same,glycan array binding signal (z-score),[12],-0.613
same,glycan array binding signal (z-score),[13],-1.39
same,glycan array binding signal (z-score),Gal3S(b1-4)Glc,-1.26
same,glycan array binding signal (z-score),[14],0.849
same,glycan array binding signal (z-score),[15],4.17
same,glycan array binding signal (z-score),[16],0.303
same,glycan array binding signal (z-score),[17],-0.113
same,glycan array binding signal (z-score),[18],-0.547
same,glycan array binding signal (z-score),[19],-0.813
same,glycan array binding signal (z-score),[20],0.311
same,glycan array binding signal (z-score),[21],-0.941
same,glycan array binding signal (z-score),[22],3.14
same,glycan array binding signal (z-score),[23],8.24
same,glycan array binding signal (z-score),[24],3.1
same,glycan array binding signal (z-score),[25],-0.108
same,glycan array binding signal (z-score),[26],-0.77
same,glycan array binding signal (z-score),[27],-0.361
same,glycan array binding signal (z-score),[28],1.09
same,glycan array binding signal (z-score),[29],-0.504
same,glycan array binding signal (z-score),[30],-0.646
same,glycan array binding signal (z-score),[31],0.988
